PubChem BioAssay AID651756 (Johns Hopkins Ion Channel Center, 2012)
Measured potencies and affinities stand elsewhere. The source made the active and inactive calls.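 The calls were made as follows: active = dose curve could be fitted and remaining uptake under 40% of control at 33.3 µM; inactive = the rest.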

Target: High affinity choline transporter 1 (Homo sapiens) (UniProt Q9GZV3)
Assay: CHT inhibitors reducing choline uptake, dose response, orthogonal assay for CHT inhibitor project, cell-based, 3H-choline uptake, radioactive, HEK293 CHT LV-AA (AID 651756)
Details: HEK293 CHT cells, scintillation; series mostly up to 33.3 µM

Chain of High affinity choline transporter 1 (Homo sapiens) (Q9GZV3 whole entry, looked up): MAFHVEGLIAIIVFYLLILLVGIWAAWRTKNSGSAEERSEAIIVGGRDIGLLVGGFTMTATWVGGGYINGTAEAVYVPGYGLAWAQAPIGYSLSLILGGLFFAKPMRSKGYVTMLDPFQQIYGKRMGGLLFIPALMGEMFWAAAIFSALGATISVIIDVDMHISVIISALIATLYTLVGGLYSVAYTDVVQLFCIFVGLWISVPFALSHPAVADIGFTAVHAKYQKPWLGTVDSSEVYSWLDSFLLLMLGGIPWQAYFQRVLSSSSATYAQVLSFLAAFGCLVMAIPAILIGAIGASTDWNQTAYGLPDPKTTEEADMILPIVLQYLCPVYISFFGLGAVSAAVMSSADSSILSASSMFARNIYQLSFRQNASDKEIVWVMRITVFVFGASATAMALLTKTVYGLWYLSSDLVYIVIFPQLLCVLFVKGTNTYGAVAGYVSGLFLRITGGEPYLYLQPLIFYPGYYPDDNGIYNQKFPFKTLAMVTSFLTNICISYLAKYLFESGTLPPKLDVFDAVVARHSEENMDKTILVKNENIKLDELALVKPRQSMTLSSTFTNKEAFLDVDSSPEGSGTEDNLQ

outcome, inactive:
O=C1CC2(CCCCC2)C(=O)N1c1ccc(S(=O)(=O)Nc2ccccn2)cc1, Cc1c(C(=O)Nc2ccc(S(=O)(=O)Nc3ccccn3)cc2)cccc1[N+](=O)[O-], CC1(c2ccccc2)CC(=O)N(c2ccc(S(=O)(=O)Nc3ccccn3)cc2)C1=O (stereo not drawn), Cc1ccccc1C(=O)Nc1ccc(S(=O)(=O)Nc2ccccn2)cc1, O=C(Nc1ccc(S(=O)(=O)Nc2ccccn2)cc1)c1ccccc1-c1ccccc1, COc1cc(C)ccc1C(=O)Nc1ccc(S(=O)(=O)Nc2ccccn2)cc1, O=C1C(c2ccccc2)C(c2ccccc2)C(=O)N1c1ccc(S(=O)(=O)Nc2ccccn2)cc1 (stereo not drawn), O=C1c2cccc(Cl)c2C(=O)N1c1ccc(S(=O)(=O)Nc2ccccn2)cc1, O=C(Nc1ccc(S(=O)(=O)Nc2ccccn2)cc1)c1cccc(C(F)(F)F)c1, Cc1cc(F)ccc1C(=O)Nc1ccc(S(=O)(=O)Nc2ccccn2)cc1, Cc1cccc(C(=O)Nc2ccc(S(=O)(=O)Nc3ccccn3)cc2)c1C, O=C(Nc1ccc(S(=O)(=O)Nc2ccccn2)cc1)c1cccc(-c2ccccc2)c1, O=C(Nc1ccc(S(=O)(=O)Nc2ccccn2)cc1)c1cccc2ccccc12, Cc1ccc(C(=O)Nc2ccc(S(=O)(=O)Nc3ccccn3)cc2)cc1, Cc1cc(C)c(C(=O)Nc2ccc(S(=O)(=O)Nc3ccccc3)cc2)c(C)c1, Cc1ccc(C(=O)Nc2ccc(S(=O)(=O)Nc3ccccn3)cc2)c(C)c1, O=C(Nc1ccc(S(=O)(=O)Nc2ccccn2)cc1)c1ccc2c(c1)CCCC2, O=C1c2ccc(Cl)cc2C(=O)N1c1ccc(S(=O)(=O)Nc2ccccn2)cc1, O=C1c2ccccc2C(=O)N1c1ccc(S(=O)(=O)Nc2ccccn2)cc1, O=C1CC(c2ccccc2)C(=O)N1c1ccc(S(=O)(=O)Nc2ccccn2)cc1 (stereo not drawn), O=C(Nc1ccc(S(=O)(=O)Nc2ccccn2)cc1)c1ccc(Cl)cc1, Cc1ccc(C(=O)Nc2ccc(S(=O)(=O)Nc3ccccn3)cc2)c2ccccc12, O=C1c2cccc(F)c2C(=O)N1c1ccc(S(=O)(=O)Nc2ccccn2)cc1, O=C(Nc1ccc(S(=O)(=O)Nc2ccccn2)cc1)c1ccc(Cc2ccccc2)cc1, Cc1cc(C)c(C(=O)Nc2ccc(S(=O)(=O)N(C)c3ccccn3)cc2)c(C)c1, O=C(Nc1ccc(S(=O)(=O)Nc2ccccn2)cc1)c1ccc(C(F)(F)F)cc1, O=C(Nc1ccc(S(=O)(=O)Nc2ccccn2)cc1)c1cccc(Cl)c1, Cc1cccc(C(=O)Nc2ccc(S(=O)(=O)Nc3ccccn3)cc2)c1
